Experimental data: PubChem BioAssay (NCI)
This is part of a sample that, as a whole, favours compounds with a hit. Of some 83,000 tested, about 20% had one in any assay.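 Values shown are percent growth following 48 h exposure of cells in 96-well plates to a single concentration of compound; below 10 was considered active.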 Values without a mark were called inactive. Active and inactive are the calls of the source.

Each molecule was assayed on HT29 colon (assay: NCI-60 one-dose screen, 48 h (100 = growth as untreated, 0 = no growth, -100 = all killed)). Conditions: 10 µM.
Protocol: Growth inhibition of the HT29 human tumor cell line is measured as a screen for anti-cancer activity. Cells are grown in 96 well plates and exposed to the test compound for 48 hours. Compounds are tested at a single concentration, which is 10^-5 M for most compounds. The reported endpoint is percent growth (GI% or GIPRCNT), where numbers from 0 - 100% represent growth inhibition, and numbers from -100% - 0 represent cell death. For example, a value of 40 represents 60% growth inhibition. A value of 0 means no net growth occurred over the course of the experiment. A value of -40 indicates 40% of cells at the beginning of the experiment died by the end of the experiment. A value of -100 means all cells are dead at the end of the experiment.
NCI-60 Human Tumor Cell Lines Screen was performed using the standard one-dose NCI protocol, which is described in more detail at https://dtp.cancer.gov/discovery_development/nci-60/default.htm.
Compounds with GIPRCNT values below 10 were considered active. Activity score was based on GIPRCNT using the following formula: […]
Score is 0 for GIPRCNT values of 100 or above, 50 for GIPRCNT values of 0, and 100 for GIPRCNT values of -100.

Compound	growth
CN(C)c1ccc(S(=O)(=O)O)cc1	102%
C[C@]12CC[C@@H]3c4ccc(OCC(=O)O)cc4CC[C@H]3[C@@H]1CCC2=O	104%
O=[N+]([O-])c1ccc(S(=O)(=O)NN=C2CCCCC2)cc1	107%
CN(C)CCN(C)CC(C)(C)C(=O)/C=C/c1ccc(Cl)cc1	-16.7% (active)
CNC(=S)NC(C)(C)C	101%
O=c1[nH]n(-c2ccccc2)c(=O)cc1Cl	110%
O=c1[nH]cc(Cl)cc1O	97.3%
CC1NC(=O)NC1CCCCCC(=O)O (stereo not given)	102%
OCc1cccc2ccccc12	114%
CCCCNC(=O)C(=O)NCCCC	120%
CCCCCC(C)(CC(=O)O)CC(=O)O	105%
C/C(O)=C(\C=N\C(N)=S)C(=O)Nc1ccccc1	101%
O=C(Cc1nc2ccc([N+](=O)[O-])cc2nc1CC(=O)c1ccccc1)c1ccccc1	75.3%
O=[N+]([O-])c1ccc(N=Nc2ccc(O)c3ccccc23)cc1	79.1%
O=C(NCCNC(=O)c1ccc(Cl)cc1Cl)c1ccc(Cl)cc1Cl	118%
COC(=O)Nc1cccc(Cl)c1OC	111%
CCN(CC)CCNc1ccc(CO)c2sc3ccccc3c(=O)c12	18.1%
CC(=O)c1ccc2c(ccc3ccccc32)c1	95.6%
CC1CCCCN1C(=S)Nc1ccc(S(=O)(=O)N2CCCCC2)cc1 (stereo not given)	94%
CC(=O)N(C)c1ccc([N+](=O)[O-])cc1	102%

Compound	growth
Oc1ccccc1O	92.1%
CN(C)c1ccc(CNC(C(=O)c2ccccc2)c2ccccc2)cc1 (stereo not given)	82.6%
CCOC(=O)c1ccc(Nc2sc(C(=O)c3cccc([N+](=O)[O-])c3)c(N)c2C#N)cc1	8.29% (active)
O=C(c1ccc(Cl)cc1)c1ccccc1Cl	101%
O=[N+]([O-])c1ccc(CO)cc1	108%
Oc1ccc(O)cc1	97.7%
CC1SC(N)=NC1=O (stereo not given)	128%
Cc1ccccc1N=C(c1ccccc1)C1C(=O)c2ccccc2C1=O	75.9%
O=C(c1ccc(O)cc1)c1ccc(O)cc1	106%
CCS(=O)(=O)c1cc(=O)[nH]c(=O)[nH]1	101%
N/N=C(/Cc1ccccc1)NNC(N)=S	95.7%
COC(=O)Nc1nc2ccc(C(=O)c3ccc(F)cc3)cc2[nH]1	7.47% (active)
CCC(C)(C)C1CCC(O)CC1 (stereo not given)	97.5%
Cc1cc(N)c(S(=O)(=O)O)c(N)c1	111%
CN(C)/N=C/c1ccccc1O	111%
COS(=O)(=O)c1ccc(Br)cc1	107%
Cc1cc(OCCO)cc(C)c1Cl	113%
CCC(=O)Oc1ccc(OC)cc1	105%
N#Cc1ccc(NC(=O)Nc2cccc(C#N)c2)cc1	97.3%
COc1cc2c(cc1O)CC[C@@H]1C2CC[C@@]2(C)C1CC[C@@H]2O (stereo not given in full)	22.4%
